# Article PMC4336329 (PLoS ONE, 2015)
# The whole screen tested about 310,000 compounds, of which about 2,200 (0.71%) showed an effect of 50% or more. The effect is printed as a negative number. The sample holds strong results, similar compounds and a random draw of the others, so the mix is not that of the screen.
# Molecular target: human ether-à-go-go-related gene (hERG) potassium channel (human, UniProt Q12809)
# Assay: primary screen, population patch clamp on CHO cells stably expressing hERG; higher = less effect of the substance
# human ether-à-go-go-related gene (hERG) potassium channel, sequence (Q12809 whole entry, looked up): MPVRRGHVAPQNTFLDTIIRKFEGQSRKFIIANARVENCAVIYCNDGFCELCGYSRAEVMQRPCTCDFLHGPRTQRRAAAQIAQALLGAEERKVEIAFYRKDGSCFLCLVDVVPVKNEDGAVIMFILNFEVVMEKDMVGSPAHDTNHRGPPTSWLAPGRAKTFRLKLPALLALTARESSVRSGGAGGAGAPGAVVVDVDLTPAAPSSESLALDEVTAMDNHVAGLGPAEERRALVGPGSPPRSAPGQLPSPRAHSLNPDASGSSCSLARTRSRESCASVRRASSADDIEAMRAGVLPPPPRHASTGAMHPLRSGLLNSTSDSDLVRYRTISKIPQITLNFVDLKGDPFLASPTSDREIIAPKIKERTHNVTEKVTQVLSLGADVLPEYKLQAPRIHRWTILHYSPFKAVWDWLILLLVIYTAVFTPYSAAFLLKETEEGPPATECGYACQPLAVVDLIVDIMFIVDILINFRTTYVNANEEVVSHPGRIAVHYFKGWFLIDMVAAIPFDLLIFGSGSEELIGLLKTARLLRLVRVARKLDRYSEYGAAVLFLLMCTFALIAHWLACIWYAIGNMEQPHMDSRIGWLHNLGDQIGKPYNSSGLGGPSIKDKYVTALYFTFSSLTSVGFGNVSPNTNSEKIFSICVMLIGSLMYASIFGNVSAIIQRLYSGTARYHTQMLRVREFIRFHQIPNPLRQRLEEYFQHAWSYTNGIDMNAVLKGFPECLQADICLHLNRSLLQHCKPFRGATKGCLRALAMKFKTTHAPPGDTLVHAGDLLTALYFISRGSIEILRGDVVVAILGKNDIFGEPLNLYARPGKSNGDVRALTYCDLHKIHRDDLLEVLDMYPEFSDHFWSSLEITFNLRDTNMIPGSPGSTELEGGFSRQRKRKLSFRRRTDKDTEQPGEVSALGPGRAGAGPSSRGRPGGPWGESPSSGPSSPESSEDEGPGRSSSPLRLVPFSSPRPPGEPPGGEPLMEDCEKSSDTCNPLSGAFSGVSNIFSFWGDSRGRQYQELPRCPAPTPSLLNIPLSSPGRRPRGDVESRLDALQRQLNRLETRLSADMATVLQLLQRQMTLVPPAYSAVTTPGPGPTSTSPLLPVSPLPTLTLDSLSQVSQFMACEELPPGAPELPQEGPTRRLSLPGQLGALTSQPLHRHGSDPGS
row,SMILES,"hERG current change (%, negative = inhibition) at 1uM"
1,COCc1cc(CN2CCN(CCc3ccccc3)C(CCO)C2)ccc1OC (stereo not shown),-32.3%
2,Cc1cc2nnc(SCc3ccccc3)n2c(N)n1,-5.86%
3,Cc1noc(C)c1CSCC(=O)N1CCN(c2ccc(F)cc2)CC1,-17.9%
4,CCCN1C(=O)c2ccc(C(=O)Nc3ccccc3C(=O)O)cc2C1=O,18%
5,Cl.c1ccc(Cn2nnnc2CN2CCCC2)cc1,10.1%
6,O=c1cc(CN2CCN(C/C=C/c3ccccc3)CC2)c2cc(O)c(-c3ccccc3)cc2o1,12.8%
7,COc1ccccc1-n1c([S-])c(C(=O)Nc2ccccc2C(F)(F)F)[n+]2ccc(C(=O)NCCO)cc12,12.9%
8,C=CCNC(=O)c1ccccc1NC(=O)C1CCN(S(=O)(=O)c2ccc(SC)cc2)CC1,-56.8%
9,O=C(N/C(=C/c1ccc2c(c1)OCO2)C(=O)N1CCOCC1)c1cccs1,9.57%
10,COc1ccc(Cl)cc1C(=O)Nc1ccccc1N1CCN(C(=O)C(C)C)CC1,-19.6%
11,CCOc1ccc(NC(C)=O)cc1[N+](=O)[O-],5.43%
12,Cc1ccc(CN2CCC(NC(=O)c3ccccc3)CC2)cc1,-52.8%
13,COc1ccc(CN2CCN(CCCc3ccccc3)CC2)c(OC)c1,-64.9%
14,N=c1c(C(=O)NC2CCCC2)cc2c(=O)n3ccccc3nc2n1CC1CCCO1 (stereo not shown),-94.4%
15,COc1ccc(NC(=O)c2cc([N+](=O)[O-])ccc2NC(=O)CNC2CCCCC2C)c(OC)c1 (stereo not shown),-78.8%
16,Cc1ccccc1-c1noc(CCC(=O)NCCc2ccccc2)n1,10.4%
17,CCCn1c2ccccc2c2cnn(CC(=O)NCCOC)c(=O)c21,6.19%
18,CCN1CCN(c2ccc(NC(=O)c3cccc(F)c3)cc2Cl)CC1,-8.27%
19,COc1ccc(Cn2nnnc2C(c2ccc3ncccc3c2)N2CCN(C3CCCCC3)CC2)cc1 (stereo not shown),-79.3%
20,CCOc1ccc(CN2CCN(C/C=C/c3ccc(OC)cc3)CC2CCO)cc1 (stereo not shown),-77.1%
21,Cc1nc2ccccc2cc1C(=O)Nc1ccccc1Cl,3.5%
22,O=c1c2c3c(sc2nc2n1CCCCC2)CCC3,10.9%
23,O=S(=O)(c1cccs1)N1CN(C2CCCCC2)c2nc3ccccc3nc21,0.376%
24,CCCCN(CCCC)CCNC(=O)CN1C(=O)CSc2ccc(S(=O)(=O)N3CCCCC3)cc21,-51.7%

row,SMILES,"hERG current change (%, negative = inhibition) at 1uM"
1,CCn1nc(C)c(CN2CCC(C(=O)Nc3cccc(-c4cccc(F)c4)c3)CC2)c1C,-6.47%
2,Cc1c(Cl)c([N+](=O)[O-])nn1CCCC(=O)Nc1cc(Cl)ccc1Cl,-10.9%
3,c1ccc(OCc2nn3c(-c4ccccn4)nnc3s2)cc1,12.2%
4,Cc1cccc2sc(N(CCCN(C)C)C(=O)COc3ccc(Cl)cc3)nc12.Cl,-6.98%
5,CCCCC(=O)Nc1cc(N(C)C)nc2ccccc12,-30.7%
6,COc1cc(CN2CCN(c3cccc(C)c3C)CC2)cc(OC)c1O,-20.4%
7,Cn1cnnc1SCC(=O)OCN1C(=O)c2ccccc2C1=O,7.64%
8,OCCC1CN(Cc2cc3c(cc2Cl)OCO3)CCN1Cc1ccccc1 (stereo not shown),-1.48%
9,CCN(CC)C(=O)CSc1nnc(-c2ccccn2)n1-c1ccc(C)c(C)c1,-4.22%
10,Br.COc1cccc(C(=O)CN2C3=NCCCN3c3ccccc32)c1,-61.2%
11,Cc1ccc([N+](=O)[O-])c2c1C(N1CC(C)OC(C)C1)C(C)(C)O2 (stereo not shown),17.1%
12,Br.COc1ccccc1NS(=O)(=O)c1cc(N2Cc3ccccc3C2=N)ccc1N1CCOCC1,-61.2%
13,CCn1c(SCC(=O)c2cc(C)n(-c3ccc(C(=O)OC)cc3)c2C)nnc1-c1cccnc1,1.88%
14,COCCn1c(SCC(=O)NC2(C#N)CCCCC2)nc2ccccc2c1=O,-12.8%
15,COc1ccccc1NC(CC(=O)c1ccccc1)C(=O)OCC(=O)c1ccc(F)cc1 (stereo not shown),-11.1%
16,OCCC1CN(Cc2cccn2-c2nccs2)CCN1CCc1ccccc1 (stereo not shown),-57.1%
17,O=C(NC1CCN(Cc2cccc([N+](=O)[O-])c2)CC1)c1ccccc1,-3.19%
18,Cl.OC(COCc1ccc2c(c1)OCO2)CN1CCC(Cc2ccccc2)CC1 (stereo not shown),-79.4%
19,Cc1cc(C)n(CC(O)CN(c2ccccc2)S(=O)(=O)c2ccc3ccccc3c2)n1 (stereo not shown),6.41%
20,N=c1nc(N)nc2n1NC(c1ccc(F)cc1)=CS2,-3.69%
21,Cc1c(CCC(=O)NC2CC2)c(=O)oc2c(C)c(O)ccc12,22.9%
22,CCC(NS(=O)(=O)c1ccc(C)cc1)C(=O)N1CCOCCOCCOCC1 (stereo not shown),20.3%
23,CC(=O)N1CCN(CCN=CC2=C(O)CC(c3ccco3)CC2=O)CC1 (stereo not shown),2.39%
24,CCN1CCN(c2ccc(NC(C)=O)cc2Cl)CC1,10.3%

row,SMILES,"hERG current change (%, negative = inhibition) at 1uM"
1,O=C(CCCN1C(=O)c2ccccc2C1=O)Nc1nncs1,14.9%
2,COc1ccc(-n2nc([N+](=O)[O-])c(=NC3CCN(Cc4ccccc4)CC3)n2O)cc1,-6.46%
3,COc1ccc(C2C(C(=O)N3CCN(c4ccccn4)CC3)CC(=O)N2c2ccc(OC)cc2)cc1 (stereo not shown),-50.6%
4,NC1=Nc2cccc3cccc1c23,12.8%
5,CCOc1ccccc1CN1CCN(Cc2nc3ccccc3s2)CC1CCO (stereo not shown),-67.7%
6,Cc1ncc(CN2CCCC(C(=O)c3sccc3C)C2)s1 (stereo not shown),12.5%
7,Cc1ccc(S(=O)(=O)N(CC(=O)NCc2cccnc2)c2ccc(F)cc2)cc1,-38.1%
8,Cc1ccccc1CN1CCN(CC(=O)NC(C)c2ccccc2)CC1 (stereo not shown),3.82%
9,Cc1cccc(OCC(=O)NC(=S)Nc2ccc(S(=O)(=O)NC3CCCCC3)cc2)c1,11.2%
10,O=C(O)CCCCCCCCCCCc1ccccc1,12.7%
11,CN(C)/C=N/c1ncc(C(=O)c2ccc(Cl)cc2Cl)s1,-4.09%
12,COc1cc(S(=O)(=O)NCC2OCCc3ccccc32)ccc1-n1cnnn1 (stereo not shown),-7.28%
13,COc1ccccc1NC(=O)c1ccc(S(=O)(=O)NCc2ccco2)cc1,13.8%
14,COCCCNC(=O)c1cc2c(=O)n3cc(C)ccc3nc2nc1NCC1CCCO1 (stereo not shown),-26.6%
15,COc1ccc(CCNC(=O)c2c(O)c3cccc4c3n(c2=O)CC4)cc1OC,-6.66%
16,CSC(=NC#N)N1CCN(c2ccccc2)CC1,6.71%
17,CCCCN(C)C(=O)C1CCN(Cc2ccc(OCc3ccccc3)cc2)CC1.O=C(O)C(=O)O,-55.7%
18,COc1cccc(S(=O)(=O)Nc2noc3ccccc23)c1,14%
19,COc1cccc(S(=O)(=O)NCC(=O)N2CCCCCC2)c1,25%
20,CC(=O)c1cc2c(cc1NC(=O)CSc1nc3ccccc3[nH]1)OCO2,-2.99%
21,CCOC(=O)C1=NN(c2ccc(C)cc2)C2(S1)SC(C(C)=O)=C(C)N2c1ccccc1 (stereo not shown),8.85%
22,COc1ccccc1Nc1nc(N)nc(CN2CC(C)CC(C)C2)n1 (stereo not shown),-70.8%
23,NC(=O)CCCn1c(C(=O)c2ccc(Cl)cc2)c2ccc([N+](=O)[O-])cc2[n+]1[O-],-58.2%
24,Br.N=C1c2ccccc2CN1NC(=O)C1CC1,7.71%

row,SMILES,"hERG current change (%, negative = inhibition) at 1uM"
1,CCN1CCN(CCc2nc3cc(NC(=O)COc4ccccc4)ccc3n2C)CC1,0.262%
2,COc1ccc(-c2csc(N(CCCN(C)C)C(=O)c3ccccc3C)n2)cc1.Cl,-2.13%
3,Cc1cc(C(=O)N2CCCC(N3CCN(c4cccc(Cl)c4)CC3)C2)no1 (stereo not shown),10.5%
4,COc1ccccc1NS(=O)(=O)c1cc(NC(=O)C(C)(C)C)ccc1N1CCOCC1,-4.51%
5,CC(CN1CCOCC1)OC(=O)C1COc2ccccc2O1.Cl (stereo not shown),7.15%
6,O=C(N/N=C(/c1ccccc1)c1ccncc1)c1ccc2c(c1)OCO2,2.11%
7,N=c1c(C(=O)NCc2ccco2)cc2c(=O)n3ccccc3nc2n1Cc1ccc(Cl)cc1,-55.7%
8,CCOC(=O)c1cc2c(=O)n3cccc(C)c3nc2n(Cc2ccco2)c1=NC(=O)c1ccccc1,0.671%
9,O=C(Nc1ccnn1C1CCN(Cc2ccccc2)CC1)C1CCCC1,-15.9%
10,CN(C)S(=O)(=O)c1ccc(C(=O)OCCCN=C2NS(=O)(=O)c3ccccc32)cc1,-5.83%
11,COc1ccccc1C(=O)Nc1ccon1,-0.0061%
12,COc1ccc(C2=Nn3c([n+](C)c4ccccc43)SC2)cc1.[Br-],-13.2%
13,O=C(CC(C(=O)O)c1c[nH]c2ccccc12)c1ccccc1 (stereo not shown),9.56%
14,O=C(c1ccccc1)N1CCN(CCc2ccccn2)CC1,16.3%
15,COc1ccccc1N1CCN(CCCCCCOc2ccc(F)cc2)CC1,-7.53%
16,COc1ccc(/C=C(/NC(=O)c2ccc([N+](=O)[O-])cc2)C(=O)NCCCN(C)C)cc1,-65.3%
17,CCOC(=O)C1(Cc2cccc(OC)c2)CCN(Cc2cnc(C)s2)CC1,11%
18,O=C1C=C(NCc2ccco2)CC(c2ccc(Cl)cc2)C1 (stereo not shown),-34.8%
19,N=c1c2c(-c3ccccc3)c(-c3ccccc3)n(Cc3ccco3)c2ncn1CCCn1ccnc1,-63.6%
20,Cc1ccc(OCC(O)CN2CCN(Cc3ccc4c(c3)OCO4)CC2)cc1C.Cl (stereo not shown),5.88%
21,Cc1cccc(NC(=O)CN2CCN(C(=O)c3cncn3-c3ccc(F)cc3)CC2)c1C,-22.2%
22,Cc1ccc2c(CC(=O)N(C)c3c(N)n(Cc4ccccc4)c(=O)[nH]c3=O)coc2c1,8.06%
